# Source: PubChem (National Center for Advancing Translational Sciences (NCATS))
# Lassa entry inh = Lassa virus entry inhibition; Potency, µM (doses to about 37.9 µM), for the others: at the top dose activity change, negative = inhibition, actives largely listed as inhibitors; AID 540256; Lassa virus pseudotype entry inhibition, cell reporter; 1.2% of 300,000 active; calls by dose curve; tested in HEK293 cells; note: nearly all actives have a fitted effect of over 50% in size
# FMDV inh = antivirals against foot and mouth disease virus; FMDV antiviral cell-based qHTS; Potency, µM (series often up to 57.9 µM), for inactives: at the top dose activity change, negative = inhibition, hits mostly inhibitors; 1.2% of 410,000 active; calls by dose curve; tested in HEK293T cells; note: read-out not given here; nearly all actives have a fitted effect of over 45% in size
# MARV entry inh = blocks Marburg virus binding to or entry into cells; Marburg virus pseudotyped entry inhibition, cell reporter; Potency, µM (doses to about 37.8 µM), for inactives: top-dose activity change, negative = inhibition, most hits filed as inhibitors; 1.8% of 300,000 active; AID 540276; calls by dose curve; tested in HEK293 cells
# Vaccinia mCherry = vaccinia inhibition (mCherry reporter); Vaccinia virus mCherry reporter infection, fluorescence; Potency, µM (doses to about 36.5 µM), for inactives: top-dose activity change, negative = inhibition, hits mostly inhibitors; 0.63% of 310,000 active; calls by dose curve; tested in A549 cells; note: nearly all actives have a fitted effect of over 35% in size
# Vaccinia Venus = vaccinia inhibition (Venus reporter) | Vaccinia virus Venus reporter expression, fluorescence | Potency, µM (top dose mostly 36.5 µM), inactives show at the highest dose activity change, negative = inhibition, hits mostly inhibitors | 0.46% of 330,000 active; calls by dose curve; tested in A549 cells; note: nearly all actives have a fitted effect of over 30% in size
# HCV inh = HCV inhibition | Huh7.5.1 HCVcc-Cre infection, luciferase reporter, 44 h | Potency, µM (highest dose often 41.8 µM), for inactives: at the top dose activity change, negative = inhibition, actives largely listed as inhibitors | 3.4% of 340,000 active | AID 651820; active = well fitted inhibition curve with a large enough effect; inconclusive = small, poorly fitted or top-dose-only effect, or another doubt; inactive = no such curve, though single readings can be large or run the other way
#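 Luciferase read-out (15 sec integration) after a 15 min room-temperature substrate step quantifies HCVcc-Cre infection. Cells, 1,000 per well, had compound added 4 h post-plating, then virus at ~0.5 moi, and were cultured 44 h.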
# * = called active by the depositor; i = inactive; ? = inconclusive; nt = not tested or not shown; [ ] = remark or other dose. A selection: hits, their analogues and other compounds. The true share with any hit is near 5.3%. % is set by controls: 0 for no effect and ±100 for the full control effect; potency is the fitted concentration of half-maximal effect.
SMILES,Lassa entry inh,FMDV inh,MARV entry inh,Vaccinia mCherry,Vaccinia Venus,HCV inh
CCN=C1S/C(=C\c2ccc(O)c(OCC)c2)C(=O)N1CC,13µM*,-8%,?,?,?,?
O=S(=O)(N(Cc1ccccc1)[C@@H](CO)Cc1ccccc1)N(Cc1ccccc1)[C@@H](CO)Cc1ccccc1,nt,-25%,nt,-6%,-27%,-2%
CN(C)CCNc1ccc2ncn3c4ccc(O)cc4c(=O)c1c23,?,?,?,0.79µM*,1.1µM*,?
COC1=C(Br)C(=O)c2nc(C)ccc2C1=O,nt,40µM*,nt,-6%,-24%,nt
CC1CN(CC(=O)Nc2cccc(C(=O)Nc3cccc(C(F)(F)F)c3)c2)CC(C)O1 (centres undefined),?,?,?,-13%,?,?
CC1=CC(=O)C(C(C)C)=C/C1=N/OS(=O)(=O)c1ccccc1,nt,25µM*,nt,nt,nt,6.3µM*
CN=CC1=C(O)c2ccccc2C1=O,17%,54%,8%,i,-6%,2%
COc1ccccc1CNC(=O)COc1cc2c(c3oc(=O)cc(C)c13)CCC(C)(C)O2,nt,?,nt,-9%,-4%,3.5µM*
CCC(C)NC(=O)Nc1ccc(Br)cc1 (centres undefined),3%[46.1 µM],6%,?,i,-15%,5%
O=C(NCc1cccnc1)c1cc(C2CCCCN2C(=O)c2ccccc2)on1 (centres undefined),nt,-6%,nt,-1%,2%,nt
Cc1ccccc1C(=O)NC(C)c1nnc2n1CCN(Cc1ccnc3ccccc13)CC2 (centres undefined),nt,5%,nt,-14%,-2%,nt
Cc1cccc(N2C(=O)/C(=C/c3cccnc3)SC2=S)c1,?,-16%,?,i,-13%,-2%
COc1ccc(C(=O)Nc2nc(CC(=O)NCCc3ccccc3)cs2)cc1,-2%,-5%,-42%,-12%,-5%,10µM*
COC(=O)c1cc2c(-c3ccccc3)cc3ccccn3c-2c1C(=O)OC,?,?,?,nt,12%,1.8µM*
Ic1ccc(Nc2nc(NCCN3CCOCC3)nc(N3CCCC3)n2)cc1,nt,nt,nt,-24%,-20%,nt
CCc1cc(/C=C/c2ccnc3ccccc23)ccc1N(C)C,nt,nt,nt,?,12%,nt
C[C@@H]1C=CCCO[C@]12C(=O)N(Cc1ccc(F)cc1)c1ccccc12,?,nt,0%[14.2 µM],nt,nt,nt
C=CCc1cccc(Cl)c1OCCCNC1CCCC1,nt,-21%,nt,nt,nt,10µM*
CN(C)S(=O)(=O)c1ccc(C(=O)NCCOc2ccccc2)cc1,1%,19%,?,nt,nt,2%
Cc1cc(C)c(-n2c(SCCS(=O)(=O)c3ccc(F)cc3)n[nH]c2=O)c(C)c1,?,-25%,?,2µM*,2.8µM*,-15%
CCc1cc(=O)oc2c3c(cc(OCC(=O)NCc4ccncc4)c12)OC(C)(C)CC3,nt,-12%,nt,-10%,-12%,?
CC(=O)Nc1ccccc1N(CC(O)Cn1c2ccccc2c2ccccc21)S(=O)(=O)c1ccc(C)cc1 (centres undefined),?,0%,?,-22%,?,11µM*
CSc1c2c(n(CC3CCCCC3)c1CC(=O)NC1CCCCC1)CCCC2,nt,nt,5%,nt,nt,nt
CO[C@H]1[C@H](NC(=O)c2cccs2)c2ccccc2C12CCN(Cc1cccn1-c1ccccn1)CC2,nt,-15%,nt,-15%,-4%,nt
O=C(Nc1ccc(F)c(Cl)c1)N1CCC(CN2CCOCC2)CC1,?,18%,nt,-14%,-14%,nt
Oc1ccccc1N1CCN(c2nc(-c3cccs3)nc3ccccc23)CC1,nt,-24%,nt,nt,nt,11µM*
O=C(NCCCN1CCOCC1)c1cnn(-c2ncc3c(n2)-c2ccccc2CC3)c1C1CC1,nt,-6%,nt,-29%,-11%,nt
COc1cccc(-c2ccc(NC(=O)C3CCCN(Cc4cnc(C)n4C)C3)cc2)c1 (centres undefined),?,-21%,?,-14%,-26%,?
NC(=O)/C=C\C(=O)Nc1cccc(C(F)(F)F)c1,?,nt,9.2µM*,?,-18%,?
